SMILES strings stand for the structures. This is part of a sample that, as a whole, favours compounds with a hit. Of some 83,000 tested, about 20% had one in any assay.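 For each line, cells grew in 96-well plates with the test compound present at a single concentration for 48 hours.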 Unmarked numbers belong to inactive results. Active and inactive are the calls of the source. Rule for the calls: active = growth percent below 10; inactive = the rest.

The subject of this test is MDA-MB-468 breast. Briefly: NCI-60 one-dose screen, 48 h (100 = growth as untreated, 0 = no growth, -100 = all killed). The conditions noted are these: 10 µM unless noted.
With `COC(CCCl)c1ccc(Cl)cc1` (stereo unspecified), the growth is 102%.

In the case of `COC(=O)/C(CCC=C(C)C)=C1\[C@@H](OC(C)=O)C[C@@]2(C)[C@H]1C[C@@H](O)[C@H]1[C@@]3(C)CC[C@H](NCCCNCCCCNCCCN)[C@@H](C)[C@@H]3CC[C@@]12C`, the growth is 78.5%.

Take `COc1ccc(C(=O)c2cc3c(N)c(C(=O)Nc4cccc(OC)c4)sc3nc2C)cc1`: the growth was 4.38% (active).

For the compound `O=S(=O)(NCCCNc1nccc(-c2c(-c3cccc(O)c3)nc3occn23)n1)c1ccc(F)cc1`, the growth was 100%.

As to `C/C(=N\NC(=S)N1CCCC1)c1ccccn1`, the growth is -31.9% (active).

On to `Clc1ccc(CNc2c3ccccc3nc3ccccc23)cc1`, for which the growth is 29.6%.

Turning to `Cc1cc(=O)oc2cc(Oc3nc(-c4ccccc4)cn4c(-c5ccccc5)cnc34)ccc12`, the growth was 44.2%.

Consider `CCOC(=O)c1nnn(Cc2cc(=O)oc3c2ccc2ccccc23)c1C`, for which the growth was 103%.

For `Nc1ccc(S(=O)(=O)O)c2cc(S(=O)(=O)O)cc(O)c12`, the growth is 106%.

With `O=C(CCC(=O)c1nc2ncccc2[nH]1)NN1C(=O)CSC1c1ccc(Cl)cc1` (stereo unspecified), the growth was 112%.

As to `CC(C)CNc1nc(N=[N+]=[N-])nc(NCC(C)C)n1`, the growth is 59.7% [100 µM].

For `C=CCn1c(SCC(=O)c2ccc(OC)cc2)nnc1-c1ccc(OC)cc1`, the growth is 90.6%.

Turning to `Cc1nc2sc(C(=O)Nc3ccccc3)c(N)c2cc1C(=O)/C=C/c1ccccc1`, the growth is 2.08% (active).

For the compound `Nc1cc(Cl)cc2cccnc12`, the growth was 92.7%.

`COc1ccc(NC(=O)CCn2cnc3c(cc(-c4ccccc4)n3-c3ccccc3)c2=O)cc1`: the growth was 79.5%.

On to `c1csc(-c2c3ccc(=[N+]4CCCCC4)cc-3oc3cc(N4CCCCC4)ccc23)c1`, for which the growth was -90% (active).

Regarding `CC1(C)NCCC[C@]2(C)[C@H]3C/C(=N\O)C4[C@@H]5C[C@@](C)(CO)CC[C@]5(C)CC[C@@]4(C)[C@]3(C)CC[C@@H]12` (stereo partly specified), the growth is 89.4%.

`CN1CCN(c2ccc(NC(=O)c3nc4ccc5[nH]ncc5c4c4c3CCCC4)cc2C(F)(F)F)CC1`: the growth is 44%.

As for `O=[N+]([O-])c1ccc(N/N=C\c2ccccc2[N+](=O)[O-])nc1`, the growth is 114%.

For the compound `O=c1oc2c(cc1-c1ccccc1)c(=O)[nH]c1ccccc12`, the growth is 105%.

With `COC(=O)/C=C1/CCCCC1(C)C(=O)OC` (stereo unspecified), the growth is 103%.

With `CCCCn1c(=O)c(-c2cc(-c3ccc(Cl)cc3)nc(-c3ccc(Cl)cc3)c2)cc2ccc(Cl)cc21`, the growth is 95%.

For the compound `C/C(=N/NC(N)=S)C(=O)O`, the growth is 39.2%.

Consider `COC1OCC(OS(=O)(=O)c2ccc(C)cc2)C(OC(=O)c2ccccc2)C1OC(=O)c1ccccc1` (stereo unspecified), for which the growth was 13%.

As to `Cn1c(=O)c2c(c3ccccc31)OC(N)=C(C#N)C21C(=O)c2ccccc2C1=O`, the growth is 96.4%.

For the compound `O=C1c2cccc3cccc(c23)C(=O)N1N1C(=O)c2cccc3c(N4CCNCC4)ccc(c23)C1=O`, the growth was 91%.

For `CC/C=C\C/C=C\C[C@H]1C/C=C2/C(=O)C=C[C@@H]2C/C=C\CCC(=O)O1`, the growth was -8.25% (active).

In the case of `CC1(c2ccc(Cl)cc2)OC(=O)CC(=O)O1`, the growth is 109%.

As to `Cc1ccc(NC(=O)c2ccc(CN3CCN(C)CC3)c(I)c2)cc1Oc1ccc(-c2[nH]nc3ncnc(N)c23)cc1`, the growth is 105%.

For the compound `CCN1C(=O)N(CC)C2C1NN=c1s/c(=C\c3ccccc3F)c(=O)n12` (stereo unspecified), the growth is 10.9%.

Consider `COc1cccc(-c2nc3sccn3c2/C=C/C(=O)c2ccc(C(F)(F)F)cc2)c1`, for which the growth was 75.6%.

Regarding `COC(=O)[C@]12CC[C@@H](C)[C@H](C)[C@@H]1C1=CC[C@@H]3[C@@]4(C)C[C@@H](O)[C@H](O)[C@@](C)(CO)[C@@H]4[C@H](O)C[C@@]3(C)[C@]1(C)CC2`, the growth is -53% (active).

On to `FC(F)(F)c1ccc2nc(-c3nc(-c4ccccc4)n4ccccc34)[nH]c2c1`, for which the growth is 83.4%.

`C/C(=N\O)c1ccc(NC(=O)CSc2nnc(-c3cc(-c4ccc(S(C)(=O)=O)cc4)nc4ccccc34)n2-c2ccccc2)cc1`: the growth is 92.6%.

For the compound `COc1c2occc2c(OC)c2c(=O)c(-c3cc(-c4ccc(F)cc4)c(C#N)c(N)n3)c(C)oc12`, the growth was 26.4%.

For `Cn1cc(-c2csc(-c3c[nH]c4ccccc34)n2)c2cccnc21`, the growth was -22% (active).

Source of the values: PubChem BioAssay (NCI).
